{
  "source": "the supplement of paper PMC12067093",
  "about": "“Discovery and optimisation of a covalent ligand for TRIM25 and its application to targeted protein ubiquitination” (Chemical Science, 2025)",
  "compound": "Cc1cc(ccc1-c1ccccc1)C(=O)N1CCCN(CC1)C(=O)CCl [compound 10]",
  "assay": "probe-labelled cysteine peptide fold change vs DMSO (competition) (log2 fold change); higher = less target engagement (more negative = stronger competition)",
  "conditions": "THP-1, incubation time: 4 h",
  "note": "Targets with the largest changes are over-represented here; the source holds about 21,000 in all.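 Also: competitive profiling in live THP-1 cells: cysteine peptides tagged with an iodoacetamide desthiobiotin (IA-DTB) probe, intensity after compound treatment relative to DMSO-treated cells.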",
  "data": [
    {"target": "MKS1_Q9NXB0_226_KYEHVLCTLK (UniProt Q9NXB0)", "sequence (Q9NXB0 whole entry)": "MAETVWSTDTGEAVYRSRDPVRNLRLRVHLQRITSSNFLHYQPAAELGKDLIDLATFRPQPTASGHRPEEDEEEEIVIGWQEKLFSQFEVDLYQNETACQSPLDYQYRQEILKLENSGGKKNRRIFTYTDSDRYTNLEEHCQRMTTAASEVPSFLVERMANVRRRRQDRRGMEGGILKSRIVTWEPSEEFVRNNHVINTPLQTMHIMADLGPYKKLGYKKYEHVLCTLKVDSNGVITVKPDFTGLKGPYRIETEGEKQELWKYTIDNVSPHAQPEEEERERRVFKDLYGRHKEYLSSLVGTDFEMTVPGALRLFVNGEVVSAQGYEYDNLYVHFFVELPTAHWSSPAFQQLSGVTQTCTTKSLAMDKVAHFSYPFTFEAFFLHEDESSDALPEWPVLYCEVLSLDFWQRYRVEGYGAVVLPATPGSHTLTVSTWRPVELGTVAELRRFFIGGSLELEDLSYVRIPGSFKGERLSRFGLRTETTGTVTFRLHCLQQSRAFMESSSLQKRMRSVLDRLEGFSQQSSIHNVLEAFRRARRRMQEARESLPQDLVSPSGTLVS", "values": [
      {"measurement": "probe-labelled cysteine peptide fold change", "setting": "10 µM", "value": -0.112},
      {"measurement": "probe-labelled cysteine peptide fold change", "setting": "50 µM", "value": 0.305}
    ]},
    {"target": "LSM2_Q9Y333_26_NDLSICGTLHSVDQYLNIK (UniProt Q9Y333)", "sequence (Q9Y333 whole entry, looked up)": "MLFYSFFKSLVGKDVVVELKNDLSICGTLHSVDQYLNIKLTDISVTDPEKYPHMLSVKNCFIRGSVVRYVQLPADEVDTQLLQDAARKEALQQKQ", "values": [
      {"measurement": "probe-labelled cysteine peptide fold change", "setting": "10 µM", "value": 0.109},
      {"measurement": "probe-labelled cysteine peptide fold change", "setting": "50 µM", "value": 0.253}
    ]},
    {"target": "MCM2_P49736_223_ISDMCK (UniProt P49736)", "values": [
      {"measurement": "probe-labelled cysteine peptide fold change", "setting": "10 µM", "value": -0.124},
      {"measurement": "probe-labelled cysteine peptide fold change", "setting": "50 µM", "value": -0.178}
    ]},
    {"target": "MMADHC_Q9H3L0_261+262_HLGFSVDDLGCCK (UniProt Q9H3L0)", "values": [
      {"measurement": "probe-labelled cysteine peptide fold change", "setting": "10 µM", "value": -0.412},
      {"measurement": "probe-labelled cysteine peptide fold change", "setting": "50 µM", "value": -1.16}
    ]},
    {"target": "LPP_Q93052_524_SLDGIPFTVDAGGLIHCIEDFHKK (UniProt Q93052)", "sequence (Q93052 whole entry, looked up)": "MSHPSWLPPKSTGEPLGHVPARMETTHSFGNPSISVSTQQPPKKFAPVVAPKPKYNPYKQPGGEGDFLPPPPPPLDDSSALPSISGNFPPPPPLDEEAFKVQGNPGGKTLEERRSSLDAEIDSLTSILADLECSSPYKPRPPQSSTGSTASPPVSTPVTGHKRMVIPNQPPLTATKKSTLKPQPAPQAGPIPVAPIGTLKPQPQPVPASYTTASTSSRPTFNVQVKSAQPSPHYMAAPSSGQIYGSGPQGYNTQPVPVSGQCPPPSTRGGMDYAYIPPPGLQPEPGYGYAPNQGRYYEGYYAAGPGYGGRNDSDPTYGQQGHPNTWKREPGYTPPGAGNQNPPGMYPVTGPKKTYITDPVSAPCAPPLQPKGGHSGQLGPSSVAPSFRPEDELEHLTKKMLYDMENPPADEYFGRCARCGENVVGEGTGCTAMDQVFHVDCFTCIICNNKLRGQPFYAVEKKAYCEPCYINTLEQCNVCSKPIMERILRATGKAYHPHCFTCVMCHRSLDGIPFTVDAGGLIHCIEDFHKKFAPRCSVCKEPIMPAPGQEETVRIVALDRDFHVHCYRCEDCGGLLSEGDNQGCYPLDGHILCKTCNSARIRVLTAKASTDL", "values": [
      {"measurement": "probe-labelled cysteine peptide fold change", "setting": "10 µM", "value": -0.0384},
      {"measurement": "probe-labelled cysteine peptide fold change", "setting": "50 µM", "value": -0.452}
    ]},
    {"target": "MICALL1_Q8N3F8_597_GSSGPQPAKPCSGATPTPLLLVGDR (UniProt Q8N3F8)", "sequence (Q8N3F8 whole entry, looked up)": "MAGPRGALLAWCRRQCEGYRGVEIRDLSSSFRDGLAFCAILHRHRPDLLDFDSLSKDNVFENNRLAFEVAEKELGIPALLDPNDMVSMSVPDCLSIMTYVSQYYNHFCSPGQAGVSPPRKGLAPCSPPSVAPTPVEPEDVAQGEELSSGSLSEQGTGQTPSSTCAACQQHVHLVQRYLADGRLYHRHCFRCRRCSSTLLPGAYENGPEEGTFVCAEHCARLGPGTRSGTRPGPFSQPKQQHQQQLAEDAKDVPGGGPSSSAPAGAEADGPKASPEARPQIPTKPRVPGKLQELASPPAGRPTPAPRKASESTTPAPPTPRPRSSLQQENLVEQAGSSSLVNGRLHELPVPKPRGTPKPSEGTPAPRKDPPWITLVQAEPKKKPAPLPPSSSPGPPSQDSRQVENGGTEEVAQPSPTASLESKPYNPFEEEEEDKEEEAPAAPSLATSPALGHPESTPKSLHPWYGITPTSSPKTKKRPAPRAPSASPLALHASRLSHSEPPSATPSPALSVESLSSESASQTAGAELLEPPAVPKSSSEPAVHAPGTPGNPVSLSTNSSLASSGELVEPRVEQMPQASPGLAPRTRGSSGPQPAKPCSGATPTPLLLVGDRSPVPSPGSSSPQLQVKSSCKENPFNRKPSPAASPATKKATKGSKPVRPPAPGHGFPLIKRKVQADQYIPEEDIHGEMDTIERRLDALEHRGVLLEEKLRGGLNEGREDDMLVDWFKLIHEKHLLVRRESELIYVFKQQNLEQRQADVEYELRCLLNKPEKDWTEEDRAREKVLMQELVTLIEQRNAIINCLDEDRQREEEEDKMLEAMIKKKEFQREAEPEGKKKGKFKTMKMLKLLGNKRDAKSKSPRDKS", "values": [
      {"measurement": "probe-labelled cysteine peptide fold change", "setting": "10 µM", "value": -0.17},
      {"measurement": "probe-labelled cysteine peptide fold change", "setting": "50 µM", "value": -0.459}
    ]},
    {"target": "LRRC8A_Q8IWT6_768+776_GNRLECLPVELGECPLLK (UniProt Q8IWT6)", "values": [
      {"measurement": "probe-labelled cysteine peptide fold change", "setting": "10 µM", "value": -0.106},
      {"measurement": "probe-labelled cysteine peptide fold change", "setting": "50 µM", "value": -0.0226}
    ]},
    {"target": "MAP4K1_Q92918_334+335_SSSLGIPDADCCR (UniProt Q92918)", "sequence (Q92918 whole entry, looked up)": "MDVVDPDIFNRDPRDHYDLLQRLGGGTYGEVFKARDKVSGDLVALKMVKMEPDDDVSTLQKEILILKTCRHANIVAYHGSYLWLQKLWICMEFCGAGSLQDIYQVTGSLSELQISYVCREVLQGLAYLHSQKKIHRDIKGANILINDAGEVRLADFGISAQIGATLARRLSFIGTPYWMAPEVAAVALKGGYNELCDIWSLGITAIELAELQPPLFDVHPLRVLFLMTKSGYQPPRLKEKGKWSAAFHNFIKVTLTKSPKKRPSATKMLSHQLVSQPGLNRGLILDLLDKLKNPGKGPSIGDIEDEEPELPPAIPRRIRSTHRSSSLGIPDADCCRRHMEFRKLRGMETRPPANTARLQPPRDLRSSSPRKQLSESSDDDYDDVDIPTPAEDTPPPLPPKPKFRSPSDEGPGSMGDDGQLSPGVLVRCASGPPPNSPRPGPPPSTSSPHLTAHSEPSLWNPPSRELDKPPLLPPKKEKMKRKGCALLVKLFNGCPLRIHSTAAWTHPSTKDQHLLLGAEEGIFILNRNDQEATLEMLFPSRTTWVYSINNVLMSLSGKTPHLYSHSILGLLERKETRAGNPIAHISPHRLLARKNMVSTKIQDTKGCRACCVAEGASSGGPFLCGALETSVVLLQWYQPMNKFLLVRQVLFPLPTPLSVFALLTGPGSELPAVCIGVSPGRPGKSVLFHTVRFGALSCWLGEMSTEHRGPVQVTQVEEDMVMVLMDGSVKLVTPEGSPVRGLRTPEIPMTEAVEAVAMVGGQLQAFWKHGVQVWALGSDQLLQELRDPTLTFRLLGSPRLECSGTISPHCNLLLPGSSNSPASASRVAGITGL", "values": [
      {"measurement": "probe-labelled cysteine peptide fold change", "setting": "10 µM", "value": -0.26},
      {"measurement": "probe-labelled cysteine peptide fold change", "setting": "50 µM", "value": -1.18}
    ]},
    {"target": "MRPS30_Q9NP92_393_NICWGTQSK (UniProt Q9NP92)", "values": [
      {"measurement": "probe-labelled cysteine peptide fold change", "setting": "10 µM", "value": -0.226},
      {"measurement": "probe-labelled cysteine peptide fold change", "setting": "50 µM", "value": -0.187}
    ]},
    {"target": "MSI1_O43347_167_VCEIHFHEINNK<|>MSI2_Q96DH6_168_VCEIHFHEINNK (UniProt Q96DH6+O43347)", "values": [
      {"measurement": "probe-labelled cysteine peptide fold change", "setting": "10 µM", "value": 0.163},
      {"measurement": "probe-labelled cysteine peptide fold change", "setting": "50 µM", "value": 0.236}
    ]},
    {"target": "LIMS1_P48059_193_MGVPICGACR (UniProt P48059)", "sequence (P48059 whole entry, looked up)": "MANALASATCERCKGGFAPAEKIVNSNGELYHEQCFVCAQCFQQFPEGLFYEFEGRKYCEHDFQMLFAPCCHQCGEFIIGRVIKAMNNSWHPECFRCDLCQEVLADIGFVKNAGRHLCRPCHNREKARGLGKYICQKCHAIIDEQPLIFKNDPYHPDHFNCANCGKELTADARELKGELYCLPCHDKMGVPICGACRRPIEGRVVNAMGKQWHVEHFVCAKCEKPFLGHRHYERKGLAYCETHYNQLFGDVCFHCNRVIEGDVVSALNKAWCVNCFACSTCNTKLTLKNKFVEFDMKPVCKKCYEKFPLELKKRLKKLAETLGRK", "values": [
      {"measurement": "probe-labelled cysteine peptide fold change", "setting": "10 µM", "value": -0.104},
      {"measurement": "probe-labelled cysteine peptide fold change", "setting": "50 µM", "value": -0.269}
    ]},
    {"target": "MTMR10_Q9NXD2_70_LICSNFK (UniProt Q9NXD2)", "sequence (Q9NXD2 whole entry, looked up)": "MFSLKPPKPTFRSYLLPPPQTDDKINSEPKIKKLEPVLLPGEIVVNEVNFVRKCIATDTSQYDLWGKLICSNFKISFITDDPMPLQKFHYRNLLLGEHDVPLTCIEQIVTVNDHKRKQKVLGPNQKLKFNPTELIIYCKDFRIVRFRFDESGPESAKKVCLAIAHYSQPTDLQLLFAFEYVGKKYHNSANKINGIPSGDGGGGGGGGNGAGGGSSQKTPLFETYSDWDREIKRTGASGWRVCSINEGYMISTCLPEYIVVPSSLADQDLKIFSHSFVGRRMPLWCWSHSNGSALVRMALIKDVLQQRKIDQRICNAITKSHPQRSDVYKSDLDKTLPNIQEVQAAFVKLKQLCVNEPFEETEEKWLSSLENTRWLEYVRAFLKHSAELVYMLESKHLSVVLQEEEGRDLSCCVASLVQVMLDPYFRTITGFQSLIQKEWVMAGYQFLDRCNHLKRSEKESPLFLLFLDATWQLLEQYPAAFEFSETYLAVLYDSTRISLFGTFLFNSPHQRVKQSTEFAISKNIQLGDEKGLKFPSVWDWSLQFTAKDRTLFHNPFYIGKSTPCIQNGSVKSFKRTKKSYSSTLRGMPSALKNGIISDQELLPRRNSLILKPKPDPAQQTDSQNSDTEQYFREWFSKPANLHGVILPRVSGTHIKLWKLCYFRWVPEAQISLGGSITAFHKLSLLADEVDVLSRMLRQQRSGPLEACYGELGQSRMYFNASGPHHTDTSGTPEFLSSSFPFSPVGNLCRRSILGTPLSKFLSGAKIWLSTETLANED", "values": [
      {"measurement": "probe-labelled cysteine peptide fold change", "setting": "10 µM", "value": -0.125},
      {"measurement": "probe-labelled cysteine peptide fold change", "setting": "50 µM", "value": -0.103}
    ]},
    {"target": "MCMBP_Q9BTE3_325_LQHINPLLPACLNK (UniProt Q9BTE3)", "sequence (Q9BTE3 whole entry, looked up)": "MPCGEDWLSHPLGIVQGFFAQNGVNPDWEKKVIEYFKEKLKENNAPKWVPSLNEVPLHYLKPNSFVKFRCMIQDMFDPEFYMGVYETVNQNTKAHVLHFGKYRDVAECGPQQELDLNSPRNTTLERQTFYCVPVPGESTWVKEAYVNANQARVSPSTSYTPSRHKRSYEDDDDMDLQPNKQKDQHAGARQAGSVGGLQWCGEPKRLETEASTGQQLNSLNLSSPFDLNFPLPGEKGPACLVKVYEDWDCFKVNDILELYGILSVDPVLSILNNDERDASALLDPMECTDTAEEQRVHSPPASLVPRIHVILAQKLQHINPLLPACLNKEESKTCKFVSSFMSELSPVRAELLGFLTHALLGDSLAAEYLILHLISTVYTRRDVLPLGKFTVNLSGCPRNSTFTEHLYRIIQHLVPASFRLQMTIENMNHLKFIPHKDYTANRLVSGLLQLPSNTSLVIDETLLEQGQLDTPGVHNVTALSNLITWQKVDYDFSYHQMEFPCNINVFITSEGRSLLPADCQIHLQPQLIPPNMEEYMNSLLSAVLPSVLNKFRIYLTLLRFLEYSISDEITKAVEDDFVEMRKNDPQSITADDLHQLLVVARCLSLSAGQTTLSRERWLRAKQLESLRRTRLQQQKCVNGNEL", "values": [
      {"measurement": "probe-labelled cysteine peptide fold change", "setting": "10 µM", "value": -0.451},
      {"measurement": "probe-labelled cysteine peptide fold change", "setting": "50 µM", "value": -1.87}
    ]},
    {"target": "MMTAG2_Q9BU76_103_EDFAEVCKR (UniProt Q9BU76)", "sequence (Q9BU76 whole entry, looked up)": "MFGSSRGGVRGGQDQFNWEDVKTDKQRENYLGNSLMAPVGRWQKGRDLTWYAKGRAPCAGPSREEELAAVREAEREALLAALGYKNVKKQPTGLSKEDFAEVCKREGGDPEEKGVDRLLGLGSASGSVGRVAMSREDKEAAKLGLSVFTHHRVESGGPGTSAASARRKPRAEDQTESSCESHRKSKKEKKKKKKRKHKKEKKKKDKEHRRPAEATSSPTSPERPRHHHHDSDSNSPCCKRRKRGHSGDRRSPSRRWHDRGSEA", "values": [
      {"measurement": "probe-labelled cysteine peptide fold change", "setting": "10 µM", "value": -0.168},
      {"measurement": "probe-labelled cysteine peptide fold change", "setting": "50 µM", "value": -0.321}
    ]}
  ]
}
